This is a sample that favours compounds with a hit; in the whole collection about 3.9% have one here.
BH1578 lux ind: inducers of Vibrio cholerae quorum light production without autoinducers; V. cholerae BH1578 lux reporter, luminescence, 6 h; activation, % at 18.7 µM; 0.16% of 350,000 active; AID 588436; in the data active means activation mostly above about 9.7%, no sharp cut-off
GDH-TPI inh: counter-screen for M. tuberculosis FBA inhibitors: GDH-TPI coupled enzymes. GDH-TPI coupled enzyme counterscreen, NADH absorbance. inhibition, % at 4.8 µM. 1.2% of 360,000 active;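 further: 0% = DMSO wells and 100% = wells lacking the enzyme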
FBA Mtb inh: Mtb fructose-bisphosphate aldolase inhibition. 2.3% of 360,000 active. P9WQA3. inhibition, % at 1 µM. purified M. tuberculosis FBA, fluorescence read-out. AID 588726; in the data active means inhibition above about 27%;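 further: 0% = vehicle and 100% = reference inhibitor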
Target sequence (P9WQA3 whole entry, looked up): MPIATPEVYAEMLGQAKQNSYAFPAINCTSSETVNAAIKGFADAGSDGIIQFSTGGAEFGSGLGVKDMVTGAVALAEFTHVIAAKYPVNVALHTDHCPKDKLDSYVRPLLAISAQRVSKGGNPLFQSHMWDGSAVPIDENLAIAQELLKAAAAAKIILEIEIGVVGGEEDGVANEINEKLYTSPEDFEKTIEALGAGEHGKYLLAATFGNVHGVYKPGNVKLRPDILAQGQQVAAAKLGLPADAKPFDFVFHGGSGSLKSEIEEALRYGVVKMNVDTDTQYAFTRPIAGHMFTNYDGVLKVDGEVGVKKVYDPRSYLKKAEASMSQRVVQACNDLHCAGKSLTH
CCHF vOTU inh: CCHFV vOTU protease inhibition; 0.55% of 370,000 active; Pep-AMC fluorescence; inhibition, % at 11.5 µM; AID 651958; further: 0% = vehicle wells with enzyme and 100% = no enzyme wells
Active calls of the source: *; i = inactive; . = no result given; + = active, no number. Unless noted, no stated cut-off is given here; in the data, active means inhibition above about 30%; inactive means the rest.

SMILES | BH1578 lux ind | GDH-TPI inh | FBA Mtb inh | CCHF vOTU inh
O=C(O)CCC(=O)Nc1ccc(S(=O)(=O)c2ccc(NC(=O)CCC(=O)O)cc2)cc1 | 4 | 12 | 5 | 0
COc1ccc(S(=O)(=O)N[C@@H](Cc2ccc(Cl)cc2)C(=O)N2CC[C@@]3(O)CCCC[C@H]3C2)cc1 | -5 | 8 | -1 | -5
CCOC(=O)C1CCN(S(=O)(=O)c2cccc(-c3cn4cccnc4n3)c2)CC1 | -2 | 8 | + | -206
Cc1c(C(=O)OCC(=O)N2CCC(C)CC2)oc2ccccc12 | i | 3 | 2 | -8
C=CCn1c(N)c(C(=O)OC(C)(C)C)c2nc3ccccc3nc21 | i | 22 | + | -235
O=C(O)CN1C(=O)/C(=C/c2ccccc2Cl)Oc2ccccc21 | 1 | 17 | 130* | -42
COc1ccc2nc(NC(=O)c3c(C)noc3C)sc2c1 | i | 19 | 8 | -1
O=C(O)c1ccccc1C(=O)c1cccs1 | i | 0 | 1 | -14
COCCN1C(=O)C(=O)/C(=C(/O)c2cccc(OC)c2)C1c1ccco1 (centres undefined) | -1 | 35* | -3 | 1
COc1ccc(/C=N/N=C/c2ccc(OC)c(O)c2)cc1O | 0 | 50* | -2 | 27
Cc1ccccc1NCC(=O)N/N=C/c1c(C)c(C(=O)c2ccc(Cl)cc2)n2ccccc12 | 0 | 32* | -5 | -12
O=C(OCc1ccccc1Cl)c1ccccc1C(=O)c1ccccc1 | i | 6 | 1 | 0
COc1ccc(Cl)cc1C=CC=NNS(=O)(=O)c1ccc(C)cc1 | -1 | 37* | 0 | 6
CCN(CC)Cc1c(O)ccc2c(=O)c(-c3ccccc3OC)coc12 | 1 | 15 | 116* | -160
CCOC(=O)c1nc2sc3c(c2c(=O)[nH]1)CCCC3 | i | 22 | 181* | -110
CCOc1ccc(/C=C(\C)C(=O)c2c(C)cc(C)[nH]c2=O)cc1 | i | 46* | -3 | 16
COc1ccc(-c2ccc3c(c2)CN(C(=O)C(C)(C)C)Cc2cnnn2-3)cc1 | . | . | 140* | -5
CCn1cc(/C=C(\NC(=O)c2ccccc2)C(=O)NCCN2CCOCC2)c2ccccc21 | i | 48* | -4 | 24
CC(C)(C)NC(=O)N1CCCC(C(=O)c2cccc(Cl)c2)C1 (centres undefined) | 1 | -2 | -3 | 7
CCCn1c(=N)c(S(=O)(=O)c2ccccc2)cc2c(=O)n3cccc(C)c3nc21 | 0 | -7 | 2 | -3
Cc1ccc(C=NNc2nc3c([nH]2)c(=O)n(C)c(=O)n3C)cc1 | i | 46* | 5 | 13
c1ccc(-c2nc3ccccc3[nH]2)nc1 | 1 | 0 | 6 | -9
COC(=O)c1ccc(/C=N/NC(=O)c2ccc3nc[nH]c3c2)cc1 | -2 | 26 | -2 | 17
COc1ccc(-c2cc3nc(-c4ccccc4)cc(N4CCC5(CC4)OCCO5)n3n2)cc1 | -1 | 14 | 28* | -7
CCC(C)Sc1ccc(-c2nc3ccc(Cl)cn3c2NCc2ccccc2)cc1 (centres undefined) | 0 | 12 | 2 | -3
SMILES | BH1578 lux ind | GDH-TPI inh | FBA Mtb inh | CCHF vOTU inh
COc1cc(/C=N/NC(=O)c2cccc(NC(=O)c3ccccc3)c2)ccc1O | 0 | 37* | -5 | 22
Cc1ccc(C2=N/C(=C/N3CCOCC3)C(=O)O2)cc1 | 4 | 38* | 5 | 10
COc1cc(C=NNC(=O)c2ccccc2-n2cccc2)ccc1O | i | 19 | 3 | 6
CC(/C=C/c1ccc2c(c1)OCO2)=N\NC(=O)C(O)c1ccccc1 (centres undefined) | -1 | 28 | -1 | 0
N#Cc1nc(-c2ccc(OCc3ccc(Cl)cc3)cc2)oc1N1CCC(C(N)=O)CC1 | 5 | 1 | 9 | -3
O=C(CN1CCOCC1)N/N=C/c1ccc(-c2ccc(C(=O)O)cc2)o1 | 0 | 35* | 6 | -2
CC(C)Cn1c(-c2cccs2)nc2nc3ccccc3nc21 | 1 | 19 | + | -209
COc1cccc(/C(O)=C2/C(=O)C(=O)N(CCN(C)C)C2c2ccccn2)c1 (centres undefined) | i | 15 | -5 | 10
CCc1ccc(/C=C2/C(=O)NC(=O)N2C(C)=O)cc1 | 1 | 40* | 1 | 9
O=C(N=Nc1c(O)[nH]c2ccccc12)c1cccc(S(=O)(=O)Nc2ccccc2Cl)c1 | 0 | 18 | -1 | 11
Cc1oc(-c2ccc(F)cc2)nc1CN1CCCC(C(=O)N2CCOCC2)C1 (centres undefined) | 0 | 1 | -3 | 17
Cc1c(NC(=O)c2ccc(C(=O)Nc3c(C)n(C)n(-c4ccccc4)c3=O)cc2)c(=O)n(-c2ccccc2)n1C | 0 | 16 | 3 | -3
Cc1cccc(Oc2nc3c(c(=O)n(C)c(=O)n3C)n2C)c1 | i | 2 | 1 | -15
Cc1cc(C)c2c(N)c(C(=O)c3ccccc3)oc2n1 | i | 8 | 5 | -9
CCOc1ccc(NC(=O)CS(=O)(=O)c2cn(C)c3ccccc23)cc1 | 0 | -11 | -2 | 3
COc1cccc(N2CC(=O)Nc3c(oc4nc(-c5ccccc5)cc(C)c34)C2=O)c1 | 1 | 35* | 2 | 9
N#C/C(=C1/CCCCCN1)c1nc2ccccc2[nH]1 | -5 | 39* | -3 | 18
O=C(CSc1nc2ccccc2o1)Nc1nc2ccccc2s1 | 0 | -6 | 5 | 4
COC(=O)COc1cc(OCC(=O)OC)c2c(C)c(Cl)c(=O)oc2c1 | 0 | 9 | + | -130
COc1cc(/C=C2\SC(=O)N(CC(=O)Nc3ccc(C)cc3)C2=O)cc(Cl)c1OCC(=O)O | 0 | 33* | -2 | -7
CC[n+]1c(/C=C(\C)Nc2ccccc2)sc2ccccc21 | 0 | 31* | 1 | -3
C/C(=N\O)C(C)(C)Nc1ccccc1F | 1 | 3 | 0 | -6
Cn1cccc1/C=C1\SC(=S)N(NC(=O)c2ccccc2O)C1=O | 0 | 33* | -39 | 12
O=C(c1cc2cc3ccc(Cl)cc3nc2o1)N1CCC2(CC1)OCCO2 | i | 39* | -3 | 1
FC(F)C(F)(F)Oc1cccc(Nc2nccn3c(-c4cccc5ccccc45)cnc23)c1 | i | 10 | 4 | 6
SMILES | BH1578 lux ind | GDH-TPI inh | FBA Mtb inh | CCHF vOTU inh
Cc1cc([N+](=O)[O-])nn1Cc1ccc(C(=O)N/N=C/c2ccc(F)cc2)cc1 | -1 | -5 | 1 | -6
COC(=O)c1[nH]c2c(c1C(=O)OC)CCc1ccccc1-2 | -1 | 30 | 121* | -99
COc1cc(/C=N/NC(=O)c2cn(-c3cccc(C)n3)cn2)ccc1O | 0 | 34* | -1 | 7
COc1cccc2[nH]c3ccccc3c(=O)c12 | 0 | 1 | 135* | .
CC(=O)Nc1ccc(NC(=O)C(C)OC(=O)c2ccccc2NS(=O)(=O)c2cccs2)cc1 (centres undefined) | 0 | -3 | 6 | -8
CC(C)(CO)NC(=O)c1ccc2nc(Cc3cccc(Cl)c3)oc2c1 | 1 | 3 | 0 | -4
C/C(=N\Nc1ccc2nncn2n1)c1cccs1 | 12 | 35* | 2 | -4
CN(CCO)c1nc(N)c(C#N)c(CC#N)c1C#N | i | 34* | 1 | 19
COc1ccc(N=Cc2c(O)n(-c3ccc(C)cc3)c(=O)[nH]c2=O)cc1 | i | 22 | 3 | 14
Nc1ccc(C(=O)N/N=C/c2cn(Cc3cccc(F)c3)c3ccccc23)cc1 | 8 | 32* | 2 | 0

Compound activity deposited in PubChem by several laboratories.
